KB-V1 MDR tox – qHTS assay for MDR1-selective chemotherapeutics: Primary screen using the drug-selected MDR subline cells KB-V1; 400,000 compounds, 3.4% hits; Potency, µM (doses to about 46.1 µM), most hits filed as cytotoxic; KB-V1 MDR cells viability, CellTiter-Glo, 72 h; further: potency means the concentration at half of the fitted maximal effect; on the % scale 0 is the no-effect control and ±100 the full control effect; nearly all actives have a fitted effect of over 60% in size
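KB-V1 cells (P-gp-expressing MDR subline of KB-3-1) in phenol-red-free DMEM with 10% FBS were exposed to library compounds over a concentration series for 72 h at 37 degrees C. Viability read by CellTiter-Glo luminescence; concentration-effect curves fitted after normalization.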
ASM inhibitor – Inhibitors of Secretory Acid Sphingomyelinase (S-ASM): qHTS | placental ASM, HMU-PC fluorogenic substrate, 60 min | Potency, µM (highest dose often 57.5 µM), for inactives: at the highest dose activity change, negative = inhibition, actives largely listed as inhibitors | 340,000 compounds, 0.006% hits | AID 504937, 2011; further: potency means the concentration at half of the fitted maximal effect
Target sequence (P17405 47-631 limits assumed): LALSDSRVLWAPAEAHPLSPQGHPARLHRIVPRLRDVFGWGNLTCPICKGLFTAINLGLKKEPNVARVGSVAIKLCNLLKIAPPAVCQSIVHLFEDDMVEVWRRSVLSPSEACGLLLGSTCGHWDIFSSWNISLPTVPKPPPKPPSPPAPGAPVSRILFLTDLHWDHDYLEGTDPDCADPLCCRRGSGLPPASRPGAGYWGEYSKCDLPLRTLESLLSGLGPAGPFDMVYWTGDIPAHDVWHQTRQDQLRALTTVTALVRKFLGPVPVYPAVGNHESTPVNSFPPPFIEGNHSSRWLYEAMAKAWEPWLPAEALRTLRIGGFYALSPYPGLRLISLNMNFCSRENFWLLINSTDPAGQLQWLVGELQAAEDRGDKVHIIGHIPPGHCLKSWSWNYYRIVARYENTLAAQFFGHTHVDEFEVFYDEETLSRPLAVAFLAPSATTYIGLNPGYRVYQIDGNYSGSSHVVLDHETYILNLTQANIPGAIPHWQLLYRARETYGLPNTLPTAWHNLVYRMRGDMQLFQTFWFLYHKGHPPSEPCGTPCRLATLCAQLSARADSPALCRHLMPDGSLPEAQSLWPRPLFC
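HMU-PC0 cleavage (9 uM final) by human placental ASM, 60 min at 37 °C following 10 min compound exposure at RT; stopped at pH 10, fluorescence Ex 386/Em 447 nm.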
SW480 rereplic – A quantitative high throughput screen for small molecules that induce DNA re-replication in SW480 colon adenocarcinoma cells. SW480 DNA re-replication, Hoechst DNA content imaging, 48 h. Potency, µM (titrated, usually from 46.1 µM), without a hit: top-dose re-replication activation, actives largely listed as activators. 340,000 compounds, 1.8% hits; further: potency means the concentration at half of the fitted maximal effect; % of control where 0% means no effect; nearly all actives have a fitted effect of over 55% in size
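DNA re-replication was detected as more nuclei of elevated Hoechst intensity after 48 hr exposure to compound (23 nL pinned per well of 250 cells).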
Giardia killer – Small Molecules that selectively kill Giardia lamblia: qHTS. Giardia lamblia trophozoite viability. activity change, % at 7.66 µM, hits read low. 340,000 compounds, 0.15% hits; in the data active means activity change below about -80%; inconclusive means between about -30% and that limit;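 further: parasites exposed to compound for two days anaerobically before the ATP read; on the % scale 0 is the no-effect control and ±100 the full control effect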
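Compounds were tested on trophozoites seeded at 100 cells/well and held 48 hrs at 37 deg C anaerobically. An ATP-based luminescent kit measured the remaining live cells.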
MCF10A rerep – A quantitative high throughput screen for small molecules that induce DNA re-replication in MCF 10a normal breast cells. AID 624296, 2012. 350,000 compounds, 2.9% hits. MCF 10A DNA re-replication, Hoechst nuclear intensity, 48 h. Potency, µM (titrated, usually from 46.1 µM), inactives show at the highest dose activity, positive = re-replication, most hits filed as activators; further: potency means the concentration at half of the fitted maximal effect; % of control where 0% means no effect; nearly all actives have a fitted effect of over 50% in size
KB-3-1 cytotox – qHTS assay for MDR1-selective chemotherapeutics: Primary screen using the parental adenocarcinoma cell KB-3-1; KB-3-1 viability, CellTiter-Glo ATP luminescence, 72 h; Potency, µM (top dose mostly 46.1 µM), actives largely listed as cytotoxic; 400,000 compounds, 1.4% hits; further: potency means the concentration at half of the fitted maximal effect; on the % scale 0 is the no-effect control and ±100 the full control effect; nearly all actives have a fitted effect of over 60% in size
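Multi-concentration cytotoxicity screen in KB-3-1 cells grown in DMEM lacking phenol red with 10% FBS. After 72 h at 37 °C with compound, ATP-dependent luminescence was recorded.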
The depositor's hits bear a star; i = inactive; ? = inconclusive; . = no result given; [ ] = another dose, or the depositor's remark. This is a sample that favours compounds with a hit; in the whole collection about 6.9% have one here. Unless noted, the call rests on the fitted dose curve; in most records, active means well fitted curve in the direction sought with a large enough effect; inconclusive means small, poorly fitted or top-dose-only effect, or another doubt; inactive means no such curve, though single readings can be large; an effect the other way counts as inactive or inconclusive.

SMILES	KB-V1 MDR tox	ASM inhibitor	SW480 rereplic	Giardia killer	MCF10A rerep	KB-3-1 cytotox
O=Cc1ccc(N2CCCC2)c([N+](=O)[O-])c1	i	-1.6%	-6.4%	-2.7	0.7%	i
O=C(N/N=C/c1cc(Cl)cc([N+](=O)[O-])c1O)NC12CC3CC(CC(C3)C1)C2	?	-6.7%	10.4%	-4.6	18.4µM*	?
CC(=O)Nc1c(I)c(C(=O)O)c(I)c(N(C)C(C)=O)c1I	.	.	-2.3%	.	-1.8%	.
N#Cc1ccccc1NC(=O)CNc1ccccc1N1CCCCC1	20.6µM*	-0.8%	-0.5%	-0.3	?	i
CC1CCCN(C(C(=O)NC2CCCCC2)c2cc3c(cc2[N+](=O)[O-])OCO3)C1 (configuration not stated)	8.2µM*	-1.6%	-10.5%	0.1	-12.8%	?
O=C(NCc1cccnc1)/C(=C\c1ccc(-c2ccc(Cl)c(Cl)c2)o1)S(=O)(=O)c1ccccc1	4.11µM*	32.3%	?	-24.6	6.51µM*	i
COc1cccc(NS(=O)(=O)c2ccc(-c3cc(C)no3)s2)c1	i	.	.	.	.	i
Cc1cc(C)n(-c2nc3ccccc3nc2Nc2ccc(Cl)c(C(=O)OC(C)C)c2)n1	i	.	.	.	.	i
O=C(CSc1nc(-c2cccs2)cc(C(F)(F)F)n1)Nc1cc(OCC(F)(F)C(F)F)cc([N+](=O)[O-])c1	16.4µM*	-6.6%	?	9.8	?	?
O=C(C=Cc1ccccc1O)c1ccccc1O	?	-0.7%	?	9.1	?	?
Cc1nc2sccn2c(=O)c1CCN1CCC(=C(c2ccc(F)cc2)c2ccc(F)cc2)CC1	?	-9.1%	?	-14.4	2.06µM*	i
Cc1ccc(NS(=O)(=O)c2cc(NC(=O)C(C)Oc3ccccc3)ccc2C)c(C)c1 (configuration not stated)	18.4µM*	-5.0%	2.3%	16.4	23.3%	?
CC(=O)Nc1ccc(NC(=O)c2ccc(NS(=O)(=O)c3cc(C(C)(C)C)cc(C)c3C)cc2)cc1	i	.	1.1%	4.5	18.4µM*	i
CCCOc1ccc(CCCN=C(N)N)cc1Cl	i	-9.5%	21.3%	4.4	?	20.6µM*
Cc1nnc(SCC(=O)Nc2cccnc2Cl)s1	i	1.8%	-273.1%	-15.2	-2.2%	i
COc1ccc(OC)c2c(C)ccnc12	i	.	.	.	.	i
CN(Cc1ccccc1)C(=O)CSc1nc2ccccc2n1Cc1ccccc1F	i	.	.	.	.	i
CCCC(=O)N(c1ccc2oc(C)c(C(C)=O)c2c1)S(=O)(=O)c1ccc(CC)cc1	2.91µM*	.	.	.	.	3.66µM*
N#CCC(=O)Nc1ccc(C(=O)OC(C(=O)Nc2ccc([N+](=O)[O-])cc2Br)c2ccccc2)cc1 (configuration not stated)	i	-17.2%	-2.8%	-2.6	-2.5%	i
Cc1ccccc1S(=O)Cc1ccc(C(=O)NC2CCCCCC2)o1 (configuration not stated)	i	.	.	.	.	i
COc1ccc(CNc2nc(-c3ccco3)nn2S(=O)(=O)c2ccc3ccccc3c2)cc1OC	i	.	.	.	.	i
COc1cccc(Cn2c(NCc3cccnc3)nc3c2c(=O)n(C)c(=O)n3C)c1	i	1.5%	-2.4%	4.0	1.6%	3.66µM*
COC(=O)Cn1c(=O)c2c(n(Cc3ccccc3)c1=O)N/C(=C/c1ccc(Br)cc1)C2=O	?	9.5%	?	15.8	4.61µM*	?
O=C(Nc1ccc(NC(=O)c2cccs2)cc1)c1ccccc1	i	-4.2%[11.5 µM]	?	-1.8	-1.1%	i
O=C(Nc1cc([N+](=O)[O-])ccc1Cl)C(Sc1ccccc1)c1ccccc1 (configuration not stated)	14.6µM*	-5.5%	-2.6%	-0.5	-5.2%	i
SMILES	KB-V1 MDR tox	ASM inhibitor	SW480 rereplic	Giardia killer	MCF10A rerep	KB-3-1 cytotox
O=C(Cn1nc(-c2ccccc2)c2cnc3ccc(F)cc3c21)NC1CCCC1	i	.	.	.	.	i
O=C(CSC(=S)N1CCSCC1)c1ccccc1	i	0.0%	3.3%	-1.4	?	i
CCOc1cc2nc(-c3ccc(OC)c(OC)c3)nc(NCCCN3CCOCC3)c2cc1OC	?	4.6%	?	6.2	11.6µM*	i
Cc1ccc(NS(=O)(=O)c2cc(C(=O)NCCSc3ccc(C)cc3)ccc2C)cc1	16.4µM*	-22.6%	15.7%	6.0	25.5%	i
Cc1cccc(C(=O)Nc2sc(C)c(-c3ccccc3)c2C#N)c1	?	-13.6%	-3.5%	-9.6	9.2µM*	i
COc1cccc(OCC(=O)Nc2c3c(nn2-c2ccccc2)CS(=O)(=O)C3)c1	.	1.4%	5.3%	-4.4	5.1%	.
CCCCNC(=O)C1CCN(c2nc3ccc(C)cc3[nH]2)CC1	i	.	.	.	.	i
O=C(/C=C/c1ccco1)Nc1sc2c(c1C(=O)O)CCC2	i	1.4%	0.5%	-10.8	-0.7%	i
COc1ccc2oc(C(=O)OCC(=O)N3CCCCC3C)c(C)c2c1 (configuration not stated)	20.6µM*	2.6%	-4.2%	-9.0	1.0%	i
O=C(Nc1ccc(-c2nc3ccc(NC(=O)c4cccs4)cc3[nH]2)cc1)c1cccs1	i	19.7%	?	13.2	?	6.51µM*
Cc1ccc(C)c(S(=O)(=O)N2CCCCC2CCNC(=O)C(=O)NCc2ccccn2)c1 (configuration not stated)	?	2.6%	-8.8%	11.3	3.4%	i
CC1(C)Cc2c(sc(NC(=O)COc3ccc(Cl)cc3Cl)c2C(N)=O)C(C)(C)N1	i	-19.7%	?	5.9	23.1µM*	i
O=C(NCc1ccc(F)cc1)c1ccc(CS(=O)Cc2ccccc2Cl)o1 (configuration not stated)	?	-1.4%	0.7%	26.6	-5.3%	?
O=C(c1ccco1)N1CCN(C(c2ccc(Cl)cc2)c2nnnn2Cc2ccccc2)CC1 (configuration not stated)	16.4µM*	-7.0%	-2.5%	-12.9	13.8%	?
Cc1ccc(Cl)cc1-n1c(=O)c2sc3ccccc3c2n(CC(=O)NC2CCCC2)c1=O	i	.	.	.	.	i
COc1ccccc1NC(=O)CN(C)S(=O)(=O)c1ccc2c(c1)c(=O)n(C)c(=O)n2C	i	.	.	.	.	i
Cc1ccc(Sc2ncccc2COC(=O)Nc2c(C)cccc2C)cc1	i	-8.9%	?	4.1	?	25.9µM*
Cc1cccc(N2CCN(C(=O)c3cc4ccc5cccnc5c4[nH]3)CC2)c1C	i	.	.	.	.	i

Screens from PubChem.
